# According to PubChem BioAssay (NCATS):
# Results filed as inconclusive are left out. A call without a number means that no potency is given here. Active and inactive are the calls of the source. Calls come from the whole dose curve; as a rule, active = well fitted curve in the direction sought with a large enough effect; inconclusive = small, poorly fitted or top-dose-only effect, or another doubt; inactive = no such curve, though single readings can be large; an effect the other way counts as inactive or inconclusive.
# How the values were obtained:
# [1] = biological target: Cellular tumor antigen p53 (Homo sapiens) (UniProt P04637); test: Primary qHTS for small molecule compounds that upregulate eGFP-tagged delta133p53alpha (in N-terminal) cells. (AID 2060322); conditions: NCI-H358 eGFP-delta133p53alpha fluorescence, 24 h; activation: stronger effect = higher value;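 note: cells pre-induced with doxycycline then dosed without doxycycline; series mostly up to about 56 µM; nearly all actives have a fitted effect of over 75% in size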
# Chain of Cellular tumor antigen p53 (Homo sapiens) (P04637 whole entry, looked up): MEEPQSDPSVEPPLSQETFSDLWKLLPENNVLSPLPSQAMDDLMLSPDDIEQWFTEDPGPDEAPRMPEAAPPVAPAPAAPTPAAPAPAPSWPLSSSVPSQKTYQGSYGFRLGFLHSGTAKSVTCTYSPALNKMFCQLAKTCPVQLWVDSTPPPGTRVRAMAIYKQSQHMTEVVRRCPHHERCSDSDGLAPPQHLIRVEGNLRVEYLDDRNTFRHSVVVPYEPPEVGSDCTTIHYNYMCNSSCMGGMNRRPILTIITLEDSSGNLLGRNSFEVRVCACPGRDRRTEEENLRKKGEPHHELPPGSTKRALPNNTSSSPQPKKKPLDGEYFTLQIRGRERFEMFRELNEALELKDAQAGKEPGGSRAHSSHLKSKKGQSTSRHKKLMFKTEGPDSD
# Outline: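 NCI-H358 cells pre-induced 24 h with 10 ng/ml doxycycline for eGFP-delta133p53alpha, plated dox-free and exposed 24 h at 37C to titrated compounds. Fixed, Hoechst-stained; gated GFP peak intensity by laser scanning cytometry, normalized to DMSO (0%) and 57.5 uM 5-azacytidine (100%).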
# [2] = qHTS for Inhibitors of the Aldehyde Dehydrogenase Family (ALDH1A2, ALDH1A3, ALDH2, ALDH3A1) (AID 2061307); note: nearly all actives have a fitted effect of over 50% in size; for potency: test system not described further here; potency is the fitted concentration of half-maximal effect
# [3] = biological target: Aldehyde dehydrogenase, mitochondrial (Homo sapiens) (UniProt P05091); test: qHTS for Inhibitors of the Aldehyde Dehydrogenase Family (ALDH2) Primary screen (AID 2061308); note: nearly all actives have a fitted effect of over 55% in size; note: potency is the fitted concentration of half-maximal effect
# [4] = biological target: Retinal dehydrogenase 2 (Homo sapiens) (UniProt O94788); test: qHTS for Inhibitors of the Aldehyde Dehydrogenase Family (ALDH1A2) Confirmation screens (AID 2061314); note: nearly all actives have a fitted effect of over 65% in size; note: potency is the fitted concentration of half-maximal effect
# [5] = biological target: Retinaldehyde dehydrogenase 3 (Homo sapiens) (UniProt P47895); test: qHTS for Inhibitors of the Aldehyde Dehydrogenase Family (ALDH1A3) Validation screen (AID 2061312); note: potency is the fitted concentration of half-maximal effect; nearly all actives have a fitted effect of over 45% in size
# [6] = biological target: Retinaldehyde dehydrogenase 3 (Homo sapiens) (UniProt P47895); test: qHTS for Inhibitors of the Aldehyde Dehydrogenase Family (ALDH1A3) Primary screen (AID 2061315); note: potency is the fitted concentration of half-maximal effect
# [7] = BET inhibitor-based combinations targeting novel dependencies in MECOM-rearranged (r) AML: SET-2 cell line (AID 2202231); conditions: SET-2 AML cells viability, CellTiter-Glo luminescence, 48 h; viability: stronger effect = lower value, concentration not given here; note: potency is the fitted concentration of half-maximal effect; nearly all actives have a fitted effect of over 35% in size
# Outline: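 Readout: CellTiter-Glo luminescence. Exposure: 48 h, 11 concentrations, 500 cells/well. Metric: AUC and within-line Z-AUC after DMSO/empty-well normalization.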
# [8] = BET inhibitor-based combinations targeting novel dependencies in MECOM-rearranged (r) AML: MV-4-11 cell line (AID 2202233); note: potency is the fitted concentration of half-maximal effect; nearly all actives have a fitted effect of over 45% in size
# Outline: (§1)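 Seeding density was 500 cells/well, and drug exposure lasted 48 hr under standard culture conditions. Read-out used CellTiter-Glo reagent with a 15 min room-temperature incubation before luminescence measurement; AUC and Z-AUC summarize the normalized responses.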
# [9] = BET inhibitor-based combinations targeting novel dependencies in MECOM-rearranged (r) AML: HNT-34 cell line (AID 2202234); note: potency is the fitted concentration of half-maximal effect; nearly all actives have a fitted effect of over 35% in size
# Outline: as §1
# [10] = biological target: Aldehyde dehydrogenase 1A1 (Homo sapiens) (UniProt P00352); test: qHTS for Inhibitors of the Aldehyde Dehydrogenase Family (ALDH1A1) Confirmatory screens (AID 2061316); note: potency is the fitted concentration of half-maximal effect; nearly all actives have a fitted effect of over 65% in size
# [11] = biological target: Retinaldehyde dehydrogenase 3 (Homo sapiens) (UniProt P47895); test: qHTS for Inhibitors of the Aldehyde Dehydrogenase Family (ALDH1A3) Confirmatory screens (AID 2061311); note: potency is the fitted concentration of half-maximal effect; nearly all actives have a fitted effect of over 60% in size
smiles,measurement,setting,value
O=C(C1OC1/C=C/c1ccc2c(c1)OCO2)N1CCCCC1 (stereo not given),activation,[1],-6.11% (inactive)
same,Potency,[2],inactive
same,Potency,[3],inactive
same,Potency,[4],inactive
Cc1cc(C)c2c(c1)C(N(Cc1cc(C(F)(F)F)cc(C(F)(F)F)c1)c1nnn(C)n1)CCCN2CC1CCC(C(=O)O)CC1 (stereo not given),activation,[1],26.7% (inactive)
same,Potency,[2],inactive
same,Potency,[3],inactive
same,Potency,[5],2.82 µM (active)
same,Potency,[4],20.1 µM (active)
O=C(c1c(F)ccc(NS(=O)(=O)N2CC[C@@H](F)C2)c1F)c1c[nH]c2ncc(-c3cnc(C4CC4)nc3)cc12,activation,[1],17% (inactive)
same,Potency,[2],22.4 µM (active)
same,Potency,[3],inactive
same,Potency,[4],inactive
same,Potency,[6],inactive
same,Potency,[7],16.6 µM (active)
same,Potency,[8],18.6 µM (active)
same,Potency,[9],5.9 µM (active)
CC1CC(=O)[C@]2(O)C(C(=O)OCCc3ccc(O)c(O)c3)=CO[C@@H](O[C@@H]3O[C@H](CO)[C@@H](O)[C@H](O)[C@H]3O)[C@H]12 (stereo not given in full),activation,[1],6.87% (inactive)
same,Potency,[2],inactive
same,Potency,[3],inactive
same,Potency,[4],inactive
same,Potency,[10],12.3 µM (active)
O=C(Nc1ccc(S(=O)(=O)C(F)(F)F)cc1)C1=CCN(c2ncccc2C(F)(F)F)CC1,activation,[1],-1.91% (inactive)
same,Potency,[2],inactive
same,Potency,[3],25.1 µM (active)
same,Potency,[6],inactive
CC/C=C/C(O)C(O)C1=C(C)C(=O)C2(O1)C(=O)NC(OC)(C(=O)c1ccccc1)C2O (stereo not given),activation,[1],15.3% (inactive)
same,Potency,[2],inactive
same,Potency,[3],inactive
same,Potency,[4],inactive
same,Potency,[6],inactive
COc1cc(C[C@H]2C(=O)OC[C@@H]2Cc2ccc(OC)c(OC)c2)ccc1O,activation,[1],19.6% (inactive)
same,Potency,[2],0.251 µM (active)
same,Potency,[3],inactive
same,Potency,[6],inactive
COc1ccc2c(c1)O[C@H](O[C@@H]1O[C@H](CO)[C@@H](O)[C@H](O)[C@H]1O)C(=O)N2,activation,[1],-12.5% (inactive)
same,Potency,[2],inactive
same,Potency,[3],inactive
same,Potency,[11],13.9 µM (active)
same,Potency,[6],6.31 µM (active)
